Screening results (PubChem BioAssay)
Shown are actives, neighbours in structure and some others; about 0.93% of the full set was active somewhere.
697 NFkB inh = lowers PMA/ionomycin-induced NF-kB signal in 697 B cells; 697 B-cell NF-kB luciferase reporter, 16 h; inhibition, % at 4 µM; hit rate 0.33% among 330,000; AID 435022; in the data active means inhibition above about 35%
Jurkat NFkB inh = inhibitors of the PMA/ionomycin-induced NF-kB reporter in Jurkat cells. PMA/ionomycin-induced NF-kB luciferase reporter, luminescence. inhibition, % at 4 µM. hit rate 0.53% among 330,000; in the data active means inhibition above about 50%
F508del corr = CFTR F508del correction in bronchial cells; CFBE cells, YFP halide quenching; stimulated with forskolin plus potentiator P3; % fluorescence drop versus neutral controls; activity (quench increase), % at 7.58 µM; hit rate 0.36% among 350,000; AID 720511;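 active means mean added fluorescence quench of at least 8% versus neutral control, with both replicates also reaching 8%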;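 further: cells transiently co-express mutant CFTR-F508del with the halide-sensitive YFP; corrector assay measuring rescue of mutant channel to the surface after 24 h compound exposure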
HIF act = HIF pathway transcriptional activation; U2OS HRE-luciferase reporter, luminescence; normalized: DMSO 0%, desferrioxamine 100%; activation, % at 7.5 µM (by protocol); hit rate 0.32% among 300,000;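 active means mean activation of at least 10% of the iron chelator positive control signal, with at least half of replicates also reaching 10%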
697 NFkB conf = inhibitors of the PMA/ionomycin-induced NF-kB reporter in 697 B cells, retest | shares compounds with 697 NFkB inh | 697 B-cell NF-kB luciferase, 16 h | inhibition, % at 4 µM | hit rate 35% among 2,000; in the data active means inhibition mostly above about 28%, no sharp cut-off; inactive means mostly below about 22%
* marks the source's active call; other numbers are inactive results; · = no result given.

SMILES | 697 NFkB inh | Jurkat NFkB inh | F508del corr | HIF act | 697 NFkB conf
CCc1ccc(/C=C2\SC(=S)N(CCC(=O)NC3=NCCS3)C2=O)cc1 | 71* | 23 | -1 | -1 | 38*
Cc1ccc(NC(=O)CCNS(=O)(=O)c2ccc3c(c2)oc(=O)n3C)cc1 | 41* | 16 | · | 0 | 8
CC(C)C#Cc1cnc2c(c1)C(=O)N([C@H](C)CO)C[C@H](C)[C@@H](CN(C)C(=O)c1ccc3c(c1)OCO3)O2 | · | · | -1 | · | ·
COc1cc(CN2CC3(CN(C(=O)c4ccc5c(c4)OCO5)C3)c3c(n(C)c4cc(OC)ccc34)[C@H]2CO)cc(OC)c1 | · | · | 3 | · | ·
COCC(=O)N1CC2(C1)[C@@H](c1ccccc1)[C@H](CO)N2C(=O)c1cccnc1 | · | · | 3 | · | ·
CCCCCCCCNC(=O)c1ccc(C)cc1 | 80* | -25 | 1 | 0 | -8
COC(=O)CCc1c(C)nc(N)[nH]c1=O | -5 | 7 | · | 0 | ·
Cc1ccc(N2CCN(C(=O)c3ccccc3)CC2)c(C)c1 | -7 | 3 | 0 | 0 | ·
CN(C)CC(=O)Nc1ccc2c(c1)[C@H]1C[C@H](CC(=O)NCc3ccc(Cl)cc3)O[C@H](CO)[C@H]1O2 | · | · | -3 | · | ·
COc1ccc(/C=C2\SC(=S)N(CCCC(=O)Nc3ccc(O)cc3)C2=O)cc1 | 69* | -5 | 0 | -2 | 75*
CC(C)N1C(=O)S/C(=C/c2ccc3c(c2)n(C)c(=O)n3C)C1=O | 47* | -8 | · | 1 | 40*
CCCNC(=O)N1CCN(C(c2ccccc2)c2ccccc2)CC1 | -10 | -22 | 0 | 0 | ·
COc1ccc2c3c([nH]c2c1)[C@H](CO)N(C(=O)c1ccc(F)cc1)CC31CN(C(=O)Nc2ccc(F)cc2)C1 | · | · | -1 | · | ·
Fc1ccc(-c2nnc(-c3ccc(Cl)cc3Cl)o2)cc1 | -169 | -137 | 2 | 3 | ·
CCN(CC(N)=O)S(=O)(=O)c1ccc(F)cc1 | 42* | -1 | -1 | 0 | -7
COc1ccc2cc3cc(C(=O)Nc4cc(OC)c(OC)c(OC)c4)oc3nc2c1 | 37* | 38 | · | -1 | 0
O=C(COC(=O)c1c(F)cccc1F)NCc1ccc2c(c1)OCO2 | 7 | 2 | 0 | · | ·
Cc1ccc(CN2C(=O)C(CC(C)C)Nc3ncnc(N4CCN(c5ccccn5)CC4)c32)cc1 (stereo not drawn) | 2 | 14 | -2 | 1 | ·
COc1ccccc1/C=C1\SC(=S)N(CC(=O)Nc2nnc(C)s2)C1=O | 72* | 1 | · | 0 | 3
C[C@@H]1CCCCO[C@@H](CN(C)C(=O)Nc2ccccc2)[C@@H](C)CN([C@@H](C)CO)C(=O)c2cc(NC(=O)CCC(F)(F)F)ccc2O1 | · | · | -1 | · | ·
CC(C)Cn1c(S(=O)(=O)O)nc2ccccc21 | 35* | -3 | 2 | 0 | -23
O=C(C[C@@H]1CC[C@H]2[C@@H](COC[C@H](O)CN2Cc2nccs2)O1)NCc1ccc(F)cc1 | · | · | -3 | · | ·
COc1ccc(C(=O)Nc2ccc(OC)c([N+](=O)[O-])c2)cc1Br | 39* | 7 | · | 0 | 35*
O=C(NCC[C@H]1CC[C@@H](NC(=O)c2ccccc2F)[C@@H](CO)O1)c1ccc2c(c1)OCO2 | · | · | -2 | · | ·
NC(=O)c1cc([N+](=O)[O-])ccc1NCc1ccc(O)cc1 | 37* | 19 | 0 | · | 10
SMILES | 697 NFkB inh | Jurkat NFkB inh | F508del corr | HIF act | 697 NFkB conf
CCn1c(SCC(=O)NNC(=O)c2ccccc2)nnc1-c1ccncc1 | 42* | 6 | · | 0 | -2
CCc1cccc2c(C(=O)CN3C(=O)NC4(CCCCC4)C3=O)c[nH]c12 | -15 | 6 | 5 | · | ·
CCOC(=O)c1c(N)sc(C(=O)OC)c1C | -24 | -9 | -1 | 0 | ·
COc1ccc(C(=O)N/N=C/c2sc(N3CCOCC3)nc2-c2ccccc2)cc1OC | 41* | 2 | -1 | 0 | 32*
CCOC(=O)Cc1csc(NC(=S)NC(=O)c2ccc(Cl)cc2)n1 | 45* | 9 | · | -4 | 76*
O=C(O)c1ccc(-c2nnc(-c3ccccc3)o2)cc1 | -112 | -9 | -1 | 4 | ·
COc1cc(C(=O)O)ccc1OCC(=O)N1CCOCC1 | 40* | 1 | · | 0 | -7
O=C(Nc1nc2c(F)cccc2s1)c1ccco1 | -149 | -70 | -3 | 2 | ·
COc1cccc(NC(=O)C[C@H]2CC[C@@H]3[C@@H](COc4ccc(NC(=O)C5CCCCC5)cc4C(=O)N3C)O2)c1 | · | · | 3 | · | ·
COc1ccc(-c2cccc(-c3nc(C(=O)NCC(F)(F)F)cc4c3[C@H](CCO)N([S@@](=O)C(C)(C)C)C4)c2)cc1 | · | · | 2 | · | ·
COc1ccccc1/C=C1\SC(=S)N(CCC(=O)NC2=NCCS2)C1=O | 35* | 0 | 1 | 0 | 48*
Cc1ccc(C(=O)Nc2ncc3c(Cl)cccc3n2)cc1 | -256 | -77 | · | -1 | -263
CCN(CC)c1ccc(/C=N/NC(=O)OC)c(O)c1 | -21 | -20 | · | · | ·
O=C(C[C@@H]1C[C@@H]2c3cc(NC(=O)c4cccnc4)ccc3O[C@@H]2[C@H](CO)O1)NCc1ccncc1 | · | · | -3 | · | ·
Cc1[nH]c2ccc(C(=O)N3CCN(c4ccccc4Cl)CC3)cc2c1C | -12 | 8 | 1 | 1 | ·
O=C(CC(Nc1cccc(Cl)c1Cl)C(=O)O)c1ccccc1 (stereo not drawn) | -31 | -21 | -2 | 4 | ·
Cc1cccc2sc(NNC(=O)c3ccc(S(=O)(=O)N4CCCC(C)C4)cc3)nc12 (stereo not drawn) | · | · | 4 | 0 | ·
C[C@H](CO)N1C[C@H](C)[C@@H](CN(C)C(=O)c2ccccc2)OCCCC[C@H](C)Oc2ccc(NC(=O)C3CCCCC3)cc2C1=O | · | · | 0 | · | ·
C[C@H]1CN([C@@H](C)CO)S(=O)(=O)c2ccc(-c3ccccc3)cc2O[C@H]1CN(C)C(=O)C1CCCCC1 | · | · | 1 | · | ·
CC(C)NC(=O)NCC[C@H]1CC[C@@H](NC(=O)CCN2CCCCC2)[C@H](CO)O1 | · | · | 0 | · | ·
C[C@@H]1CN([C@@H](C)CO)C(=O)c2cc(NS(=O)(=O)c3cn(C)cn3)ccc2O[C@@H](C)CCCCO[C@@H]1CN(C)C(=O)Nc1cccc2ccccc12 | · | · | -1 | · | ·
O=C(NC[C@@H]1CC[C@@H]2[C@@H](CN2Cc2nccs2)O1)C1CCC1 | · | · | 0 | · | ·
COc1ccccc1Sc1nc(-c2ccccn2)ncc1OC | -20 | 1 | 1 | 2 | ·
O=C1CC(c2ccccc2)Sc2nc3ccccc3n21 (stereo not drawn) | -143 | -116 | 0 | -3 | ·
C[C@H](CO)N1C[C@H](C)[C@@H](CN(C)C(=O)CN2CCOCC2)Oc2ncc(/C=C/c3ccccc3)cc2C1=O | · | · | 3 | · | ·
O=C(CSc1nc2c(c(=O)[nH]1)CCC2)Nc1ccc(F)cc1 | 3 | 9 | 0 | 0 | ·
